# Data published in PMC4336329 (PLoS ONE, 2015).
# Out of some 310,000 compounds screened, about 14,000 (4.5%) showed an effect of 50% or more. The effect is printed as a negative number. The full list was thinned out, with strong results kept by preference.
# Target: human ether-à-go-go-related gene (hERG) potassium channel (human, UniProt Q12809)
# Experiment: primary screen, population patch clamp on CHO cells stably expressing hERG; higher = less effect of the substance
# 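Note: peak tail current of the secondary pulse compared with the same well before compound.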
# Sequence of human ether-à-go-go-related gene (hERG) potassium channel (Q12809 whole entry, looked up): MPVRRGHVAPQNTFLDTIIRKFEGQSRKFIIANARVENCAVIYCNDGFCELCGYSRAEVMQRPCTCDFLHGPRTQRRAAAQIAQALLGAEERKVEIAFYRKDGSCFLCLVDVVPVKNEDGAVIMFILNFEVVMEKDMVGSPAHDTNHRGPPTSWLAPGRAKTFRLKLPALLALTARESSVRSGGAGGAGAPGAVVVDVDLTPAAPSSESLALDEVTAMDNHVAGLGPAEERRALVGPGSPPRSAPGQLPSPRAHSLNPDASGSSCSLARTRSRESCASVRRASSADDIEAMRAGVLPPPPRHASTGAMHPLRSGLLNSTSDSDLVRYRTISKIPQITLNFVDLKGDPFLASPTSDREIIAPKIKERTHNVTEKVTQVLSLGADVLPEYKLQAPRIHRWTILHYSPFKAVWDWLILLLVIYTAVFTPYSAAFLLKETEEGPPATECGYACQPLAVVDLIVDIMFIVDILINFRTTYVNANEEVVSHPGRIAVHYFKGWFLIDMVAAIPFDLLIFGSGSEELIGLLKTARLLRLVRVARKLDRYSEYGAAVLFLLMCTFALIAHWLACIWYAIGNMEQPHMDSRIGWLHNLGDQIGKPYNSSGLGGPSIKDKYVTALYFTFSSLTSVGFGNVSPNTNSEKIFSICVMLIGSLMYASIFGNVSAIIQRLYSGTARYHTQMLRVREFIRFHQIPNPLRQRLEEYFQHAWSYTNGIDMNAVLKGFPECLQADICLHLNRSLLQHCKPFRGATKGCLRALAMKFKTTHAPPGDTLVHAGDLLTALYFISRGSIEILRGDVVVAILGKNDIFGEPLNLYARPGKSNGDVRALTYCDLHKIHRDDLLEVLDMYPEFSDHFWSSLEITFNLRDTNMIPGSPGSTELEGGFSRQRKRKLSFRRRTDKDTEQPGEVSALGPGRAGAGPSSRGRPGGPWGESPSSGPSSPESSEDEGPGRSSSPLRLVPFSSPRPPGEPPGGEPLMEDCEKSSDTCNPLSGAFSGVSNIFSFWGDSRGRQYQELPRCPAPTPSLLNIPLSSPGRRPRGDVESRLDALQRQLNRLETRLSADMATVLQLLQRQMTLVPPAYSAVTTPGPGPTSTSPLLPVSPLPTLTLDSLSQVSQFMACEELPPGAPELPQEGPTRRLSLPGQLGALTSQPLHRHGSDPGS
row,SMILES,"hERG current change (%, negative = inhibition) at 10uM [%]"
1,COc1ccc(Cn2nnnc2C(c2ccc3ncccc3c2)N2CCN(C3CCCCC3)CC2)cc1 (centres unmarked),-82.8
2,CC(C)C(=O)N1CCN(c2ccccc2NC(=O)c2cccc(Cl)c2)CC1,-69.6
3,CCc1nc(NCCC(C)C)c(C#N)c2c1CCCC2,23.4
4,COc1ccccc1/C=C/CN1CCCC(CO)(CCc2ccccc2)C1 (centres unmarked),-74.7
5,Cc1cccc(C)c1NC(=O)CSc1nnc(-c2ccco2)c(-c2ccco2)n1,-67.1
6,Cc1ccc(-c2noc(C3CCCN(C(=O)c4cccc(Cl)c4)C3)n2)o1 (centres unmarked),-43.4
7,COc1ccc(NC(C)(C)c2nnnn2-c2c(C)cccc2C)cc1,-4.2
8,CCOc1ccc(-c2nnc3n2N=C(c2ccc(OC)cc2)CS3)cc1,0.919
9,CC(Nc1nc(N2CCOCC2)nc2ccccc12)c1ccccc1 (centres unmarked),-73.8
10,Cc1ccc(C(=O)N/C(=C\c2ccc3c(c2)OCO3)C(=O)Nc2ccc(C(=O)O)cc2)cc1,17.9
11,O=C(CCC1CCN(C(=O)c2ccco2)CC1)NCc1ccc(F)cc1,-72.6
12,CCN1C(=O)S/C(=C/c2ccc(Oc3ccc([N+](=O)[O-])cn3)c(OC)c2)C1=O,9.24
13,CSc1ncc(CN2CCCC(C(=O)c3ccc(C(C)(C)C)cc3)C2)cn1 (centres unmarked),-31.9
14,O=S(=O)(c1cccs1)N1CCN(Cc2ccccc2)CC1,-14
15,CC(=O)OCCCCCCCCCCC[N+]1(C)CCCCC1.[I-],-7.49
16,CC(=O)c1ccc(N2CCN(C(=O)c3cc4c(-c5ccccc5F)nn(C)c4s3)CC2)cc1,-20.7
17,Cc1cc2c(cc1C)N(Cc1ccc(Cl)cc1)C1=NCCCN12,-69.8
18,O=C(/C=C(/c1ccc(Cl)cc1)n1cncn1)c1ccccc1,-27.5
19,COc1ccccc1-c1nnc(C2CCN(S(=O)(=O)c3ccc([N+](=O)[O-])cc3)CC2)o1,-74.6

row,SMILES,"hERG current change (%, negative = inhibition) at 10uM [%]"
1,CCCCCCCC1CC(/C(C)=N/NC(N)=O)OC1=O (centres unmarked),-45.3
2,O=C1CC(NS(=O)(=O)c2cc(F)ccc2F)CN1c1ccc2c(c1)OCCO2 (centres unmarked),-4.13
3,COc1ccc(-c2cc(C(F)(F)F)nc(SCCC(=O)NCc3ccccc3)n2)cc1,-14.5
4,CC(C)[C@H](NC(=O)c1ccccc1)C(=O)OCC(=O)c1ccc2c(c1)NC(=O)CO2,-26.3
5,CCOc1ccc2c(c1)-c1c(ssc1=S)C(C)(C)N2,4.44
6,Cc1nc2ccccc2c(-c2ccccc2)c1C(=O)c1ccccc1,0.392
7,COc1cc2cc(CN(C(=O)Nc3ccccc3)C3CCCC3)c(=O)[nH]c2cc1OC,-44.2
8,c1ccc(C2CCC(N3CCC(N4CCCCC4)CC3)CC2)cc1 (centres unmarked),10.8
9,Nc1ccc(Oc2ccc(Br)cc2)cc1,-4.61
10,C/C(=N\N1C(C)CCCC1C)c1ccccc1O (centres unmarked),14.1
11,COCCN=C1N[C@@H](c2cccc(C(F)(F)F)c2)C(C(=O)OC)=C(C)N1Cc1ccccc1,-11.9
12,Cc1c(C)c2ccc(OCC(=O)NC3CCN(Cc4ccccc4)CC3)c(C)c2oc1=O,-42.7
13,Cc1nn(CCCC(=O)NC2CCC(C)CC2)c(=O)c2nn(-c3ccccc3)c(C)c12 (centres unmarked),-5.97
14,Cl.N[C@@H]1C[C@H]1c1ccccc1,14
15,O=C1C2C3C=CC(C3)C2C(=O)N1c1cccc2ccccc12 (centres unmarked),18.7
16,CCC(c1nnnn1C1CCCCC1)N1CCN(C(=O)c2ccco2)CC1.Cl (centres unmarked),-11.4
17,COc1ccc(-c2nc3c(n2O)CCc2c-3no[n+]2[O-])cc1,10.6
18,CCc1nn(C(C)C(=O)N2CC(C)CC(C)C2)c(=O)c2cc3occc3n12 (centres unmarked),-7.58
19,COc1ccc(C(=O)Nc2ccc([N+](=O)[O-])cn2)cc1OC,-22.6

row,SMILES,"hERG current change (%, negative = inhibition) at 10uM [%]"
1,CC(=O)NCCn1c(SCC(=O)OCc2ccccc2)nc2ccccc2c1=O,-60.2
2,CCNC(=O)NC(=O)COC(=O)CCCSc1nc2ccccc2s1,-8.6
3,CCC(C)NC(=S)N(CCc1ccccc1)Cc1cc2cc(OC)c(OC)cc2[nH]c1=O (centres unmarked),-32.4
4,CC(C)c1ccc(C2N3CC4([N+](=O)[O-])CN2CC([N+](=O)[O-])(C3)C4(C)C)cc1 (centres unmarked),28.4
5,O=c1c2ccccc2c(=O)n(Cc2ccccc2)n1Cc1ccccc1,16.8
6,CCOC(=O)C1CCCN(C2CCN(Cc3nc(Cc4ccccc4)no3)CC2)C1 (centres unmarked),-60.3
7,COc1ccccc1N1CCN(C(=O)c2cc3cc(F)ccc3[nH]2)CC1,15.8
8,Cc1ccc(CNC(=O)C2C3C=CC(C3)C2C(=O)O)cc1 (centres unmarked),-3.26
9,CCC(CC)C(=O)Nc1cccc(C(=O)Nc2ccc(S(N)(=O)=O)cc2)c1,10.8
10,Clc1ccccc1CSc1nnc(-c2ccncc2)o1,-14
11,O=c1c2ccccc2nc(Cc2ccccc2)n1-c1ccccc1,-20.9
12,O=c1c2ccccc2nc(SCc2nnc(-c3ccccc3Br)o2)n1-c1ccccc1,-1.38
13,Cc1ncc(S(=O)(=O)C(C)(C)C)c(N)n1,2.37
14,COc1cc2ncc(S(=O)(=O)c3ccccc3)c(N3CCCC(C)C3)c2cc1OC (centres unmarked),-7.67
15,CC(C)[C@H](NC(=O)c1ccc(F)cc1)C(=O)N(C)Cc1cccs1,-13.8
16,COc1cccc(NC(=O)CN2CCN(c3ccc(F)cc3)CC2)c1,-17
17,Cc1[nH]c2ccccc2c1/C=N/n1cnnc1,10.2
18,CC(=O)N1CCN(C(=O)COc2ccc3oc4c(c3c2)CCCC4)CC1,-25.4
